# This excerpt belongs to a sample that is enriched for the strongest signals.
# B1: EEA (Euonymus europaeus) (protein)
# chain: MASTIIATGPTYRVYCRAAPNYNMIVGKGVAFLAPIDETNELQYWYKDDTYSYIKDEAGLPAFSLVNKATGLTLKHSNHHPVPVKLVTYNPNVVDESVLWSQADDRGDGYSAIRSLTNPASHLEAAPLNDWSYNGAIIMGGVWIDAYNQQWKIEPHTG
# What was measured:
# Assay in all cases: glycan array binding signal (z-score within array); higher = stronger binding
# Conditions in all cases: glycan notation: IUPAC condensed, linker removed
# [1] = molecular target: Fuc(a1-2)Gal(b1-4)[Fuc(a1-3)]GlcNAc(b1-3)GalNAc
# How it was run: (§1)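 Columns mapping to the same glycan were averaged after glycan names were converted to IUPAC-condensed notation. The data come from 3228 arrays in the Consortium for Functional Glycomics database, limited to those with an available protein sequence. Binding is reported as a within-array Z-score averaged across arrays of one protein sequence and across linkers.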
# [2] = molecular target: Fuc(a1-2)[Gal(a1-3)]Gal(b1-3)GlcNAc
# How it was run: as §1
# [3] = molecular target: Fuc(a1-2)[Gal(a1-3)]Gal(b1-3)GlcNAc(b1-2)Man(a1-3)[Fuc(a1-2)[Gal(a1-3)]Gal(b1-3)GlcNAc(b1-2)Man(a1-6)]Man(b1-4)GlcNAc(b1-4)GlcNAc
# How it was run: as §1
# [4] = molecular target: Fuc(a1-2)[Gal(a1-3)]Gal(b1-3)GlcNAc(b1-2)Man(a1-3)[Fuc(a1-2)[Gal(a1-3)]Gal(b1-3)GlcNAc(b1-2)Man(a1-6)]Man(b1-4)GlcNAc(b1-4)[Fuc(a1-6)]GlcNAc
# How it was run: as §1
# [5] = molecular target: Fuc(a1-2)[Gal(a1-3)]Gal(b1-3)GlcNAc(b1-6)GalNAc
# How it was run: as §1
# [6] = molecular target: Fuc(a1-2)[Gal(a1-3)]Gal(b1-4)Glc
# How it was run: as §1
# [7] = molecular target: Fuc(a1-2)[Gal(a1-3)]Gal(b1-4)GlcNAc
# How it was run: as §1
# [8] = molecular target: Fuc(a1-2)[Gal(a1-3)]Gal(b1-4)GlcNAc(b1-2)Man
# How it was run: as §1
# [9] = molecular target: Fuc(a1-2)[Gal(a1-3)]Gal(b1-4)GlcNAc(b1-2)Man(a1-3)[Fuc(a1-2)[Gal(a1-3)]Gal(b1-4)GlcNAc(b1-2)Man(a1-6)]Man(b1-4)GlcNAc(b1-4)GlcNAc
# How it was run: as §1
# [10] = molecular target: Fuc(a1-2)[Gal(a1-3)]Gal(b1-4)GlcNAc(b1-2)Man(a1-3)[Fuc(a1-2)[Gal(a1-3)]Gal(b1-4)GlcNAc(b1-2)Man(a1-6)]Man(b1-4)GlcNAc(b1-4)[Fuc(a1-6)]GlcNAc
# How it was run: as §1
# [11] = molecular target: Fuc(a1-2)[Gal(a1-3)]Gal(b1-4)GlcNAc(b1-3)GalNAc
# How it was run: as §1
# [12] = molecular target: Fuc(a1-2)[Gal(a1-3)]Gal(b1-4)GlcNAc(b1-6)GalNAc
# How it was run: as §1
# [13] = molecular target: Fuc(a1-2)[Gal(a1-3)]Gal(b1-4)[Fuc(a1-3)]GlcNAc
# How it was run: as §1
# [14] = molecular target: Fuc(a1-3)[Gal(b1-4)]GlcNAc(b1-2)Man(a1-3)[Fuc(a1-3)[Gal(b1-4)]GlcNAc(b1-2)Man(a1-6)]Man(b1-4)GlcNAc(b1-4)GlcNAc
# How it was run: as §1
# [15] = molecular target: Fuc(a1-3)[Gal(b1-4)]GlcNAc(b1-3)Gal(b1-3)[Fuc(a1-4)]GlcNAc
# How it was run: as §1
# [16] = molecular target: Fuc(a1-3)[Gal(b1-4)]GlcNAc(b1-3)Gal(b1-4)[Fuc(a1-3)]GlcNAc(b1-3)Gal(b1-4)[Fuc(a1-3)]GlcNAc
# How it was run: as §1
# [17] = molecular target: Fuc(a1-3)[Gal(b1-4)]GlcNAc(b1-6)GalNAc
# How it was run: as §1
# [18] = molecular target: Fuc(a1-3)[Gal3S(b1-4)]GlcNAc6S
# How it was run: as §1
# [19] = molecular target: Gal(a1-3)Fuc(a1-2)Gal(b1-4)GlcNAc(b1-3)[Gal(a1-3)Fuc(a1-2)Gal(b1-4)GlcNAc(b1-6)]GalNAc
# How it was run: as §1
# [20] = molecular target: Gal(b1-3)GlcNAc(b1-2)Man(a1-3)[Gal(b1-3)GlcNAc(b1-2)Man(a1-6)]Man(b1-4)GlcNAc(b1-4)GlcNAc
# How it was run: as §1
# [21] = molecular target: Gal(b1-3)GlcNAc(b1-3)Gal(b1-4)GlcNAc(b1-3)Gal(b1-4)GlcNAc(b1-2)[Gal(b1-3)GlcNAc(b1-3)Gal(b1-4)GlcNAc(b1-3)Gal(b1-4)GlcNAc(b1-6)]Man(a1-6)[Gal(b1-3)GlcNAc(b1-3)Gal(b1-4)GlcNAc(b1-3)Gal(b1-4)GlcNAc(b1-2)Man(a1-3)]Man(b1-4)GlcNAc(b1-4)[Fuc(a1-6)]GlcNAc
# How it was run: as §1
# [22] = molecular target: Gal(b1-4)GlcNAc(b1-2)Man(a1-3)Man(b1-4)GlcNAc(b1-4)GlcNAc
# How it was run: as §1
# [23] = molecular target: Gal(b1-4)GlcNAc(b1-2)Man(a1-3)[GlcNAc(b1-2)Man(a1-6)]Man(b1-4)GlcNAc(b1-4)GlcNAc
# How it was run: as §1
# [24] = molecular target: Gal(b1-4)GlcNAc(b1-2)[Gal(b1-4)GlcNAc(b1-4)]Man(a1-3)[Gal(b1-4)GlcNAc(b1-2)Man(a1-6)]Man(b1-4)GlcNAc(b1-4)GlcNAc
# How it was run: as §1
# [25] = molecular target: Gal(b1-4)GlcNAc(b1-3)Gal(b1-3)GalNAc
# How it was run: as §1
# [26] = molecular target: Gal(b1-4)GlcNAc(b1-3)Gal(b1-3)GlcNAc
# How it was run: as §1
# [27] = molecular target: Gal(b1-4)GlcNAc(b1-3)Gal(b1-4)Glc
# How it was run: as §1
# [28] = molecular target: Gal(b1-4)GlcNAc(b1-3)Gal(b1-4)GlcNAc(b1-3)Gal(b1-4)GlcNAc(b1-2)Man(a1-3)[Gal(b1-4)GlcNAc(b1-3)Gal(b1-4)GlcNAc(b1-3)Gal(b1-4)GlcNAc(b1-2)Man(a1-6)]Man(b1-4)GlcNAc(b1-4)[Fuc(a1-6)]GlcNAc
# How it was run: as §1
binder,measurement,setting,value
B1,glycan array binding signal (z-score),[1],0.023
same,glycan array binding signal (z-score),[2],5.83
same,glycan array binding signal (z-score),[3],5.22
same,glycan array binding signal (z-score),[4],3.76
same,glycan array binding signal (z-score),[5],3.77
same,glycan array binding signal (z-score),[6],4.49
same,glycan array binding signal (z-score),[7],6.17
same,glycan array binding signal (z-score),[8],3.94
same,glycan array binding signal (z-score),[9],11.4
same,glycan array binding signal (z-score),[10],5.12
same,glycan array binding signal (z-score),[11],4.01
same,glycan array binding signal (z-score),[12],-0.195
same,glycan array binding signal (z-score),[13],-0.181
same,glycan array binding signal (z-score),[14],-0.21
same,glycan array binding signal (z-score),[15],-0.169
same,glycan array binding signal (z-score),[16],-0.252
same,glycan array binding signal (z-score),[17],-0.124
same,glycan array binding signal (z-score),[18],-0.209
same,glycan array binding signal (z-score),[19],4.66
same,glycan array binding signal (z-score),[20],-0.157
same,glycan array binding signal (z-score),[21],-0.049
same,glycan array binding signal (z-score),[22],-0.282
same,glycan array binding signal (z-score),[23],-0.235
same,glycan array binding signal (z-score),[24],-0.173
same,glycan array binding signal (z-score),[25],-0.23
same,glycan array binding signal (z-score),[26],-0.101
same,glycan array binding signal (z-score),[27],-0.156
same,glycan array binding signal (z-score),[28],-0.144
